# Experimental data from ChEMBL document CHEMBL1157539, “Thousands of chemical starting points for antimalarial lead identification” (Nature, 2010).
# Columns and labels:
# Type in all cases: functional
# Plasmodium falciparum [1] = assay: GSK_TCMDC: Inhibition of Plasmodium falciparum 3D7 in whole red blood cells, using parasite LDH activity as an index of growth. Test compounds present at 2uM
# Plasmodium falciparum [2] = assay: GSK_TCMDC: Inhibition of Plasmodium falciparum Dd2 in whole red blood cells, using parasite LDH activity as an index of growth. Test compounds present at 2uM
# HepG2 = assay: GSK_TCMDC: Percent inhibition of human HepG2 cell line. Test compounds present at 10uM.
SMILES,Inhibition (Plasmodium falciparum [1]),Inhibition (Plasmodium falciparum [2]),Inhibition (HepG2)
Cc1cc(N(C)C)nc(Nc2ccc(NC(=O)c3ccc(F)cc3)cc2)n1,100%,21%,8%
Cc1ccccc1Oc1nc2ccccc2nc1SCC(=O)NC(C)C,97%,55%,0%
CCC(C)CN1CCCN(c2ccc(NC(=O)c3cccs3)cc2)CC1.O=C(O)C(F)(F)F (centres undefined),91%,95%,4%
CCN(CC)CCN(Cc1ccc(-c2ccc(C(F)(F)F)cc2)cc1)C(=O)Cn1c(CCc2cccc(F)c2F)cc(=O)cc1-c1ccccc1,94%,64%,33%
FC(F)(F)c1ccc2[nH]c(-c3ccc(-c4cccc(CNCCN5CCNCC5)c4)cc3)nc2c1.O=C(O)C(F)(F)F,92%,2%,13%
COc1cc(/C=N/Nc2nc(Nc3ccccc3)nc(Nc3ccccc3)n2)ccc1OCc1ccccc1[N+](=O)[O-],98%,18%,8%
CCCCSc1c(CNCCCCCCNCc2ccc3ccccc3c2SCCCC)ccc2ccccc12.CS(=O)(=O)O,93%,62%,99%
COc1ccc(CN(C)CCCc2ccc(NC(=O)c3cc4ccccc4[nH]3)cc2)cc1OC.O=C(O)/C=C/C(=O)O,97%,31%,39%
Cc1nc(-c2ccc(-c3ccc(C(=O)Nc4ccc(-n5ccnc5)c(N5CCN(C)CC5)c4)cc3)c(C)c2)no1,100%,100%,34%
CO[C@H](C)[C@H](NC(=O)[C@H](CC(C)C)[C@H](CCC(F)(F)F)N(O)C=O)C(=O)Nc1nccs1,99%,96%,0%
Cc1cc(N)c2cc(NC(=O)/C=C/c3ccccc3)ccc2n1,100%,68%,20%
c1nc2nc3c(c(Nc4ccc5c(c4)CCC5)n2n1)CCC3,87%,70%,0%
CCc1c[nH]c2c(N3CCCS3(=O)=O)cc(C(=O)N[C@@H](Cc3ccccc3)[C@H](O)CNC(C)(C)CCCC(C)C)cc12,96%,98%,13%
Cc1nc2c(Nc3nc(-c4ccncc4)cs3)ncnc2n1-c1ccccc1Cl,97%,96%,14%
O=C(Cn1c2ccccc2c(=O)c2ccc(Cl)cc21)Nc1ccc(C(F)(F)F)cc1,99%,100%,30%
Cc1cccc2nc(-c3ccc(-c4cccc(NCc5cn6cccnc6n5)c4)cc3)[nH]c12,94%,63%,9%
O=C(Nc1ccc(-c2oc(C(=O)NCCc3cccc(Cl)c3)cc2-c2ccncc2)cc1)Nc1cccc(Cl)c1.O=C(O)C(F)(F)F,99%,84%,13%
CCOc1cc(C(=O)NC2CC(C)(C)N(C)C(C)(C)C2)ccc1-c1nc2cc(Cl)c(Cl)cc2[nH]1,100%,49%,64%
COC(=O)Cc1ccc(N)c2ccccc12.Cl,98%,0%,2%
COc1cc(NC(=O)/C=C/c2cc(F)cc(F)c2F)cc(OCCN2CCN(CCN3CCOCC3)CC2)c1.O=C(O)C(=O)O,100%,94%,21%
Cc1ccc2nc(-c3ccc(C(=O)NC4CCN(Cc5ccccc5)CC4)s3)[nH]c2c1,97%,83%,13%

SMILES,Inhibition (Plasmodium falciparum [1]),Inhibition (Plasmodium falciparum [2]),Inhibition (HepG2)
COc1cc(NC(=O)Nc2cccc3ccccc23)c(OC)cc1Cl,97%,71%,0%
O=C(Nc1ccc(N2CCNCC2)nc1)c1oc(-c2ccccc2)nc1C(F)(F)F,100%,62%,7%
Cc1cc(NCc2ccccc2)nc2cc(O)ccc12,98%,80%,0%
O=C(O)c1ccc2c(c1)N(C(=O)CNCc1ccc(F)cc1)CC(=O)N2CCCc1ccccc1,95%,0%,1%
CCN(CC)CCN(CCN(CC)CC)c1ccc(-c2nc3cc(Cl)c(Cl)cc3[nH]2)cc1,100%,97%,9%
CN(C)S(=O)(=O)c1ccc(Nc2nc(NCCC3C=NC=N3)nc3cc[nH]c(=O)c23)cc1 (centres undefined),96%,63%,8%
COc1ccc2nc3cc(Cl)ccc3c(NCCCCNc3c4ccc(Cl)cc4nc4ccc(OC)cc34)c2c1,99%,99%,20%
COC(=O)c1cc(/C(C)=N/Nc2nc3ccccc3[nH]2)ccc1O,100%,75%,9%
O=C(NC1CCCCC1)c1ccc(O)c(-c2cccc(C(F)(F)F)c2)c1,97%,87%,8%
CC(=O)N[C@H](C(=O)Nc1ccc(-c2cccc(-c3nc4cccc(C)c4[nH]3)c2)cc1)C(C)C,89%,10%,9%
CN(C)CCN(C)Cc1ccc(-c2ccc(NC(=O)c3cccc(Cl)c3)cc2)cc1.O=C(O)C(F)(F)F,94%,54%,50%
Cc1cc(=NN=Cc2ccccn2)c2cc(F)ccc2[nH]1,100%,96%,9%
O=C(Nc1ccc(-c2csc(-c3nc4ccccc4[nH]3)c2)cc1)Nc1ccc(F)c(F)c1F,100%,64%,67%
O=C(NC1CCN(CCCOc2ccnc3cc(Cl)ccc23)C1)c1ccc(Br)cc1 (centres undefined),86%,87%,21%
CC(C)(CN)c1cc(-c2ccc(Cl)c(O)c2)c(-c2ccncc2)o1.Cl,92%,97%,44%
Cc1[nH]c2ccc(C#N)cc2c(=O)c1Br,91%,61%,2%
COc1ccccc1C1CCN(C2CCC(NC(=O)/C=C/c3cccc(Cl)c3)CC2)CC1 (centres undefined),92%,20%,54%
CN(C)C(CNC(=O)c1cc(-c2ccncc2)c(-c2ccc(Cl)c(O)c2)o1)c1ccccc1.O=C(O)C(F)(F)F (centres undefined),91%,28%,28%
CN1CCN(c2ccnc3ccc(NC(=O)Nc4cccc5c(C#N)cccc45)cc23)CC1,91%,40%,0%
O=C(COc1ccccc1)Nn1cnc2ccccc21,91%,0%,2%
O=C(Nc1cccc(-c2nn3ncccc3c2-c2ccnc(Nc3cccc(-c4cnco4)c3)n2)c1)c1c(F)cccc1F,97%,98%,96%

SMILES,Inhibition (Plasmodium falciparum [1]),Inhibition (Plasmodium falciparum [2]),Inhibition (HepG2)
O=C(Nc1ccccc1Cl)c1cc2ccccc2cc1O,94%,72%,2%
CC(C)CC(NC(=O)c1ccc(F)cc1)C(=O)N[C@H](/C=N/N1CCNC1=O)CC(C)C (some centres undefined),89%,84%,0%
COc1ccc(C2N=C(N)N=C(N)N2c2ccc(Cl)cc2)cc1OC.Cl (centres undefined),85%,4%,4%
CCN(CCCN1CCCCC1)c1cc(C)nc(Nc2ccc(C)cc2C)n1.O=C(O)C(F)(F)F,91%,35%,33%
Cc1[nH]c(C)c(-c2ccc(OCCSc3ccncc3)cc2)c(=O)c1Br,95%,95%,0%
CC(C)c1ccc(NC(=O)c2cccc(CN3CCCN(Cc4cccc(O)c4)CC3)c2)cc1.O=C(O)C(F)(F)F,97%,33%,25%
CC(O)C1CCCCN1C(=O)c1cccc(-c2cccc(-c3nc4cc(C(F)(F)F)ccc4[nH]3)c2)c1 (centres undefined),100%,100%,32%
COc1ccc2c(=NN=Cc3ccccc3Cl)cc(C)[nH]c2c1,100%,99%,5%
O=C(N[C@@H](Cc1ccccc1)[C@H](O)CNCCC(F)(F)F)c1cccc(CCC2CC2)c1,87%,13%,0%
N=C(N)c1ccc(NC(=O)c2cc(Sc3ccc(O)c(C(=O)Nc4ccc(C(=N)N)cc4)c3)ccc2O)cc1,93%,87%,11%
COc1ccc2nccc([C@@H](O)CN3CCC(NCc4cnc5c(c4)NC(=O)CS5)C(F)C3)c2c1.Cl (some centres undefined),90%,90%,0%
C=CCc1cc(C2CCN(CCCCNC(=O)c3ccc(-c4ccc(C#N)cc4)cc3)CC2)c(OCC(N)=O)c2c1CCCC2,100%,92%,43%
Cl.N#Cc1ccc(NC(=O)Nc2ccc3c(c2)CCN(C2CCC2)CC3)cc1,96%,11%,6%
Cc1cc(N)nc2ccc(-c3cccc(CN)c3)cc12,100%,59%,2%
N=C(N)NN=CC(=O)Nc1ccc(Br)cc1.O=S(=O)(O)O,100%,1%,5%
COc1ccc(C(=O)N2CCc3cc4nccc(N5CCN6CCC[C@H]6C5)c4cc32)cc1,98%,50%,1%
COc1ccc2nccc([C@@H](O)CN3CCC(NCc4cc5ccc(C#N)cc5[nH]4)CC3)c2c1.O=C(O)C(=O)O,100%,39%,31%
O=C(NC(=S)Nc1cc(C(F)(F)F)cc(C(F)(F)F)c1)c1ccc(Cl)cc1,96%,99%,31%
O=C(NCCCCCN1CCC(c2c[nH]c3ccccc23)CC1)Nc1cccc(I)c1,99%,11%,70%
Cc1cccc2nc(-c3ccc(-c4cccc(CNCCc5ccncc5)c4)s3)[nH]c12.O=C(O)C(F)(F)F,100%,89%,11%
O=C(NCCCCN1CCC(c2ccc(-c3ccco3)cc2)CC1)c1ccc(NC(=O)c2ccc(Cl)cc2)cc1,100%,97%,26%
